Molecular target: T1, Thyroid hormone receptor beta (Homo sapiens) (UniProt P10828)
T1 sequence (whole entry): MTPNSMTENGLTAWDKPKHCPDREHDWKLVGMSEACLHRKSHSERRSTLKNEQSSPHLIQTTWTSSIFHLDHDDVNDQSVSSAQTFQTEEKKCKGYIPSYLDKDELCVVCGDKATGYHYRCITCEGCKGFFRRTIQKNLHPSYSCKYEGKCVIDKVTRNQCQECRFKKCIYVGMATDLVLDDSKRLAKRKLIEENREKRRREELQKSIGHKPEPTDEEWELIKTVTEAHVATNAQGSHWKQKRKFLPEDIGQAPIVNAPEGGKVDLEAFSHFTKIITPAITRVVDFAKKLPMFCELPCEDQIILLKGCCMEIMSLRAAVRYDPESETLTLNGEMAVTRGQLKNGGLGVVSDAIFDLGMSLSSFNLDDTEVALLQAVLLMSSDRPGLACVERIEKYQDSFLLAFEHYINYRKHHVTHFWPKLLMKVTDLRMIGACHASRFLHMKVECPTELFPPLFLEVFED
Experiment: qHTS Assay for Inhibitors of the Interaction of Thyroid Hormone Receptor and Steroid Receptor Coregulator 2: Probe Summary. [Related pubchem assays (depositor defined):AID1469, AID1479, AID1567, AID1568, AID1570, AID1571, AID1573, AID2444, AID2447, AID2448, AID2449, AID2455, AID2479, AID2487, AID2490, AID2552]; call rule not given here
Type: functional

| SMILES | Potency |
| --- | --- |
| CCC(OC(=O)c1ccc(S(C)(=O)=O)c([N+](=O)[O-])c1)C(=O)NC1C2CC3CC(C2)CC1C3 (centres undefined) | 1100 nM (active) |
| CC(OC(=O)c1ccc(S(C)(=O)=O)c([N+](=O)[O-])c1)C(=O)NC1C2CC3CC(C2)CC1C3 (centres undefined) | 1400 nM (active) |
| CCCC1CCN(C(=O)COC(=O)c2ccc(S(C)(=O)=O)c([N+](=O)[O-])c2)CC1 | 3300 nM (active) |
| CC1CCN(C(=O)COC(=O)c2ccc(S(C)(=O)=O)c([N+](=O)[O-])c2)CC1 | 9800 nM (active) |
